Compound activity deposited in PubChem by several laboratories.
A selection: hits, their analogues and other compounds. The true share with any hit is near 2.2%.
Myeloid diff 2: myeloid differentiation induction; ER-HoxA9 myeloid progenitors, lysozyme-GFP differentiation, flow cytometry; calls only at 10 µM; actives 1% (n = 360,000);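 active means normalized GFP-positive differentiation at or above the plate's own cutoff, the solvent-only control mean plus 3 SD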;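 further: cells exposed to compound for four days before flow analysis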
iPSC survival up: hiPSC single-cell survival enhancement | ATPlite luminescence; 100% = ROCK inhibitor wells, 0% = DMSO | survival enhancement, % at 20 µM | actives 0.044% (n = 360,000) | AID 602274; in the data active means survival enhancement above about 18%;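 further: cells exposed to compounds for 16 hours before the ATP read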
Cardio protect: protects H9c2 cardiomyocytes from peroxide injury | H2O2 injury protection, ATPLite, 2 h | protection from H2O2 cell death, % at 20 µM | actives 0.63% (n = 360,000);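 active means compounds giving at least 50% protection of heart cells from peroxide-induced death in the single-dose screen, raw or plate-pattern-corrected value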;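 further: 0% = DMSO wells with peroxide and 100% = DMSO wells without peroxide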
ABCB6 inh 2: human ABCB6 transporter inhibition | K562-ABCB6 porphyrin accumulation, flow cytometry, 1 h; hits give low values | fluorescence ratio to DMSO, % at 10 µM | Q9NP58 | actives 0.19% (n = 360,000);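 active means fluorescence ratio to DMSO below 75%, the collection mean minus 3 SD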;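 further: signal is porphyrin accumulated inside mitochondria; 100% equals median channel fluorescence of DMSO control wells; lower ratio means ABCB6 inhibition with less porphyrin fluorescence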
Target sequence (Q9NP58 whole entry, looked up): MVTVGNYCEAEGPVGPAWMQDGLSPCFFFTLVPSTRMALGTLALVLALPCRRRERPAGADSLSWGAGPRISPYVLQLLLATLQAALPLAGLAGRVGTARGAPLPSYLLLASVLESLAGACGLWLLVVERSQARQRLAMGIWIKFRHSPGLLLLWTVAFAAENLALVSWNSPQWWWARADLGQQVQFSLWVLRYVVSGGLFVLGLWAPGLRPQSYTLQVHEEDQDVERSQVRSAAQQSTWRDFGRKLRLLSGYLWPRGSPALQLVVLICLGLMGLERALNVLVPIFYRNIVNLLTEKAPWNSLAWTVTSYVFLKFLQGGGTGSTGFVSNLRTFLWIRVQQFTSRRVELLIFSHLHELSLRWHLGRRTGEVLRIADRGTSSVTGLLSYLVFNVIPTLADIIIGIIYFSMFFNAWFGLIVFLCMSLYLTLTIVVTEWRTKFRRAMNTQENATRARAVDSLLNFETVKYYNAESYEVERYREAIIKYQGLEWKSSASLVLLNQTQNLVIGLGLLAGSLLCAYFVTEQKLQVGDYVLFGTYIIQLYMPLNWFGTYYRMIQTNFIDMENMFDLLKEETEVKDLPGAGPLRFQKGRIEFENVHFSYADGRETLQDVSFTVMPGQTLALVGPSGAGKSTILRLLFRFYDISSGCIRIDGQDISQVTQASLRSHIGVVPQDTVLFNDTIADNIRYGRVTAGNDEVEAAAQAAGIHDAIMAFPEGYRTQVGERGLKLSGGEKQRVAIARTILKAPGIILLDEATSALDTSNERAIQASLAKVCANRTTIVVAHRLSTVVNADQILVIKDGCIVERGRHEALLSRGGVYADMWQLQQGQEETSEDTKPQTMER
beta cell repl: MIN6 beta-cell proliferation induction | MIN6 cells proliferation, ATPlite luminescence, 48 h; cells starved in 0.2% serum; 100% = growth in 10% serum | proliferation, % at 10 µM | actives 0.29% (n = 330,000) | AID 2380;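 active means compounds whose signal lies at least 3.5 SD above the mean of all wells on their plate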;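 further: 0% = DMSO-treated cells in low-serum medium and 100% = 10% serum control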
Myeloid diff CP1: myeloid differentiation induction | shares compounds with Myeloid diff 2 | ER-HoxA9 myeloid progenitors, GFP/Mac1 double-positive flow | calls only | actives 2% (n = 2,300) | AID 651706;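 active means share of green or green-and-red cells above 9 and 9% in run 1 or 4 and 3% in run 2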
GFP autofluor: compound fluorescence in myeloid differentiation counter-screen. shares compounds with Myeloid diff 2. ER-HoxA9 myeloid progenitors, no estrogen, GFP autofluorescence flow cytometry; vehicle wells 0%, positive control 100%. fluorescence response, % (concentration not given with the values). actives 7.4% (n = 2,300). AID 651707;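 active means over 5% cells positive for green fluorescent reporter, or over 2% positive for both it and APC stain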;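 further: range taken on the double positive population between DMSO and positive control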
Starred values were filed as active, the others as inactive; i = inactive; ? = inconclusive; . = not tested or not shown; + = active, no number.

SMILES | Myeloid diff 2 | iPSC survival up | Cardio protect | ABCB6 inh 2 | beta cell repl | Myeloid diff CP1 | GFP autofluor
O=C(/C=C/c1ccccc1)c1ccc2c3c(cccc13)CC2 | i | -3.7 | -17.5 | 96.0 | 0.0 | . | .
Cc1cccc(CNc2ncc(-c3cccc([N+](=O)[O-])c3)n2C)c1 | i | 0.8 | -1.7 | 498.0 | -4.6 | i | 0.0
Cc1csc(NC(=O)C(CC(C)C)NS(=O)(=O)c2ccc3c(c2)oc(=O)n3C)n1 (configuration not stated) | i | -1.3 | 19.1 | 96.0 | -4.0 | . | .
Cc1cccc(OCCOC(=O)c2c(-c3ccccc3)noc2C)c1 | + | -0.6 | -14.8 | 90.0 | -6.2 | i | 0.7
COC(=O)c1cc(NS(=O)(=O)c2ccc3c(c2)CCC(=O)N3)cc(C(=O)OC)c1 | + | 1.4 | 2.3 | 94.0 | -1.9 | i | 0.0
Cc1cc(C(=O)Nc2nc(-c3ccccn3)cs2)ccc1[N+](=O)[O-] | i | -0.4 | 46.7 | 98.0 | -6.0 | . | .
Cc1cc(C)cc(NC(=O)C2CCCN2S(=O)(=O)c2ccc3c(c2)C(C)(C)C(=O)N3C)c1 (configuration not stated) | ? | 0.9 | -1.8 | 102.0 | -2.5 | . | .
c1csc(-c2noc(COc3ccc4c(c3)CCCC4)n2)c1 | i | -0.8 | -15.2 | 100.0 | -3.3 | i | 0.2
COc1cccc2c1c(NC(=O)c1cc(C)on1)nn2C | i | -0.1 | 2.4 | 99.0 | -1.3 | . | .
CSCC[C@H](NC(=O)N1CCn2c1nc1ccccc12)C(=O)N1CCCCC1 | i | -0.3 | 4.4 | 92.0 | 3.2 | . | .
CC1(C(=O)NC2CCCCC2)CCC(=O)N1Cc1cccs1 (configuration not stated) | i | 1.0 | 0.9 | 98.0 | 1.6 | i | 0.0
O=C(Nc1cccc2ccccc12)/C(=C\c1cccc([N+](=O)[O-])c1)NC(=O)c1cccs1 | + | -1.1 | 0.7 | 99.0 | 0.0 | i | 0.5
CCCCOc1ccc(/C(O)=C2/C(=O)C(=O)N(CCCOC)C2c2ccncc2)cc1 (configuration not stated) | i | 1.4 | -8.0 | 105.0 | -1.5 | . | .
O=C(CC1Sc2ccccc2NC1=O)Nc1cccc(C(=O)O)c1 (configuration not stated) | i | 0.0 | -1.9 | 101.0 | 3.9 | . | .
N#C/C(=C/c1cccn1-c1cccc(C(=O)O)c1)c1ccc(F)cc1 | + | -3.6 | 2.8 | 101.0 | . | i | 0.9
Cc1ccc(Nc2nc(N)c([N+](=O)[O-])c(NCc3ccccc3)n2)cc1 | i | -0.4 | -8.3 | 91.0 | -1.8 | . | .
Cc1ccc(-c2nnc(N(C)C(=O)c3cccnc3)s2)cn1 | i | -0.6 | -6.1 | 93.0 | -2.2 | . | .
COc1cccc(NC(=S)Nc2cccc3ccccc23)c1 | i | -0.7 | -10.8 | 103.0 | -7.8 | i | 0.0
Cc1ccc(-n2nnnc2-c2ccccc2)cc1 | i | -0.4 | -3.0 | 101.0 | 4.4 | . | .
CCOC(=O)c1sc(Nc2ccc(OCC)cc2)nc1C | i | 2.6 | -6.6 | 91.0 | -0.4 | . | .
COC(=O)c1sc2nc(CSc3nc4ccc(C)cc4[nH]3)[nH]c(=O)c2c1C | i | 1.3 | 10.1 | 98.0 | -1.8 | . | .
COc1cc(C=O)ccc1OCc1cn(CC(=O)c2ccc(O)cc2)nn1 | i | -1.3 | 9.8 | 101.0 | . | . | .
OCc1nnc2c3ccccc3c(-c3ccccc3)nn12 | i | -4.3 | 0.2 | 99.0 | 0.5 | . | .
Cc1ccc(C)c(N=Cc2c(O)c3ccccc3oc2=O)c1 | i | 0.4 | 1.7 | 101.0 | -1.9 | . | .
Cc1nc2sc3c(c2c(=O)[nH]1)CCC3 | i | 1.1 | 40.3 | 100.0 | 1.4 | . | .
SMILES | Myeloid diff 2 | iPSC survival up | Cardio protect | ABCB6 inh 2 | beta cell repl | Myeloid diff CP1 | GFP autofluor
Cc1cccc(NC(=S)N/N=C2/CCCCc3ccccc32)c1 | i | 0.6 | -1.2 | 98.0 | 0.0 | . | .
COc1ccc(CN2CCC[C@]3(N[C@H](c4ccc(C)cc4)[C@@H]4C(=O)N(Cc5ccccc5)C(=O)[C@@H]43)C2=O)cc1 | i | -0.9 | 3.7 | 98.0 | . | i | 0.0
CC(Oc1ccccc1)c1ccnn1S(=O)(=O)c1ccccc1 (configuration not stated) | i | -2.0 | -8.1 | 144.0 | 1.7 | . | .
O=C(N/N=C/c1ccc[nH]1)c1ccc(COc2cccc3cccnc23)cc1 | + | -0.7 | -15.0 | 90.0 | -6.2 | i | 0.5
Cn1cccc1/C=C1\SC(=Nc2ccccc2)NC1=O | ? | -0.8 | -5.5 | 102.0 | 0.5 | . | .
COc1cccc(CNC(=O)CN(C)S(=O)(=O)c2cnc[nH]2)c1 | + | -1.9 | 3.0 | 99.0 | -0.2 | i | 0.6
CC(=O)n1cc(C2C(=O)CCCC2=O)c2ccccc21 | i | -1.4 | 10.6 | 98.0 | -2.0 | i | 0.8
COc1cc2sc3cc(NCCCN4CCOCC4)ccc3c(=O)c2cc1OC | i | -2.5 | 17.6 | 99.0 | -2.9 | . | .
O=C(CSc1nc2ccccc2c(=O)n1-c1ccc(F)cc1)Nc1ccc2c(c1)CCC2 | i | -2.4 | -3.1 | 105.0 | -0.6 | . | .
COC(=O)c1ccc(NC(=O)Nc2ccccc2F)cc1 | i | -1.1 | -10.0 | 98.0 | -3.2 | . | .
COCCNC(=O)c1ccc2c(=O)n(Cc3ccco3)c(SCC(=O)NC3CCCCC3)nc2c1 | i | 0.9 | 14.4 | 93.0 | 0.4 | . | .
O=C(COC(=O)c1ccc([N+](=O)[O-])o1)NC1CCCCC1 | i | -0.5 | 8.5 | 106.0 | 1.4 | . | .
CCN(CC)c1ccc(/C=C2\CCC(/C=N/NC(=O)c3ccc(=O)n(C)c3)=C2N2CCOCC2)cc1 | + | 1.7 | 13.9 | 503.0 | -4.7 | i | 98.5*
Cc1ccc(S(=O)(=O)NCc2ccco2)cc1C(N)=O | + | 1.9 | 0.1 | 106.0 | 1.1 | i | 0.4
CS(=O)(=O)Nc1ccc(-c2cn3cccnc3n2)cc1 | i | 0.1 | 5.3 | 98.0 | -0.3 | . | .
O=C(N/N=C/c1cccnc1)c1sc2ccccc2c1Cl | i | 0.4 | 8.5 | 98.0 | 8.8 | . | .
O=C(N/N=C/c1ccccn1)c1cc(-c2ccc3ccccc3c2)n[nH]1 | i | -1.6 | 4.2 | 103.0 | -1.9 | i | 0.5
CC(C)(C)NCC(O)COc1c(F)cc(Br)cc1F (configuration not stated) | i | 3.0 | 1.4 | 97.0 | 4.6 | . | .
O=c1c2ccccc2[nH]c2ccccc12 | i | 0.5 | -6.5 | 93.0 | 2.8 | . | .
CCOC(=O)Cn1c2c(c(=N)c3c1CCC3)CCC2 | i | 3.8 | 1.7 | 88.0 | -1.2 | . | .
